# Source: PubChem BioAssay (EPA / NIEHS)
# Activity calls are given as the source filed them. How the source made its calls: active means hit-call score of the fitted dose curve at least 0.9, where 1 is the maximum; inactive means score below 0.9.
# What was measured:
# Conditions in all cases: mRNA level, 48 h; actives raise or lower the signal
# [1] = read-out: ATP-citrate lyase (ACLY), ACLY (gene 47); assay: LTEA_HepaRG_ACLY: Life Technologies and Expression Analysis (LTEA) Assay for ATP-citrate lyase (ACLY) using HepaRG (AID 2283466)
# In short: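 qRT-PCR readout of ACLY transcript after 48 h chemical treatment of HepaRG cells; expression normalized to three housekeeping genes. Eight-point half-log series, highest 100 uM, 0.5% DMSO vehicle. Gain or loss fitted against DMSO baseline.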
# [2] = read-out: Alkaline Phosphatase, Placental (ALPP) gene, ALPP (gene 250); assay: LTEA_HepaRG_ALPP: Life Technologies and Expression Analysis (LTEA) Assay for Alkaline Phosphatase, Placental (ALPP) gene using HepaRG (AID 2283468);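 on AC50: differentiated human HepaRG liver cells in serum-free induction medium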
# In short: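 Using human liver HepaRG cells, chemicals are tested in duplicate over 48 h at half-log concentrations topping at 100 uM; phenobarbital 1 mM serves as induction control. ALPP mRNA change by qRT-PCR, bidirectional fit against vehicle.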
# [3] = read-out: Bcl-2 (BAD) gene, BAD (gene 572); assay: LTEA_HepaRG_BAD: Life Technologies and Expression Analysis (LTEA) Assay for Bcl-2 (BAD) gene using HepaRG (AID 2283469)
# In short: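 HepaRG, 48 h exposure, 8-pt half-log curve from 100 uM in 0.5% DMSO, duplicates. Readout: TaqMan qRT-PCR for BAD mRNA, housekeeping-normalised (ACTB/GAPDH/POLR2A); gain or loss fitted against DMSO baseline.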
# [4] = read-out: Bcl-2 (BAX) gene, BAX (gene 581); assay: LTEA_HepaRG_BAX: Life Technologies and Expression Analysis (LTEA) Assay for Bcl-2 (BAX) gene using HepaRG (AID 2283470)
# In short: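 Cells were thawed, plated for 48 h, moved to serum-free induction medium and dosed for 48 h (highest concentration 100 uM, half-log steps, 0.5% DMSO). Total RNA was then analysed for BAX expression by qRT-PCR.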
# [5] = read-out: adenosine kinase (ADK) gene, ADK (gene 132); assay: LTEA_HepaRG_ADK: Life Technologies and Expression Analysis (LTEA) Assay for adenosine kinase (ADK) gene using HepaRG (AID 2283471)
# In short: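 Differentiated HepaRG cells dosed 48 h in serum-free induction medium, 0.5% DMSO vehicle, eight half-log concentrations from 100 uM, in duplicate. ADK mRNA by TaqMan qRT-PCR normalised to ACTB, GAPDH, POLR2A; bidirectional fit versus DMSO.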
# [6] = read-out: Alpha-fetoprotein (AFP) gene, AFP (gene 174); assay: LTEA_HepaRG_AFP: Life Technologies and Expression Analysis (LTEA) Assay for Alpha-fetoprotein (AFP) gene using HepaRG (AID 2283472)
# In short: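 Chemicals were tested on differentiated HepaRG cells for 48 hours at eight concentrations up to 100 uM, with 0.5% DMSO as vehicle. AFP expression was then quantified by qRT-PCR and analyzed for gain or loss relative to DMSO.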
# BCL2L11 (gene 10018) = assay: LTEA_HepaRG_BCL2L11: Life Technologies and Expression Analysis (LTEA) Assay for Bcl-2 (BCL2L11) gene using HepaRG (AID 2283473)
# In short: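 Human hepatic HepaRG cultures are treated 48 h with test chemicals (maximum 100 uM, 0.5% DMSO vehicle). Expression of BCL2L11 is measured by qRT-PCR against ACTB, GAPDH and POLR2A, with activity in either direction scored relative to vehicle.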
# [7] = read-out: Apolipoprotein A-V (APOA5) gene, APOA5 (gene 116519); assay: LTEA_HepaRG_APOA5: Life Technologies and Expression Analysis (LTEA) Assay for Apolipoprotein A-V (APOA5) gene using HepaRG (AID 2283474)
# In short: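 Concentration-response of APOA5 expression in HepaRG: eight half-log doses to 100 uM, 48 h, qRT-PCR normalized to ACTB/GAPDH/POLR2A, bidirectional fitting with 0.5% DMSO as baseline.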
# [8] = read-out: Apoptosis regulator Bcl-2 (Homo sapiens) (UniProt P10415); assay: LTEA_HepaRG_BCL2: Life Technologies and Expression Analysis (LTEA) Assay for Bcl-2 gene using HepaRG (AID 2283475)
# In short: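 Plated human HepaRG cells are exposed to test chemicals for 48 h across eight concentrations from 100 uM downward in half-log steps (0.5% DMSO). BCL2 expression is then measured by qRT-PCR with housekeeping normalisation and fitted bidirectionally against vehicle.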
# Caspase-3 (Homo sapiens) = Caspase-3 (Homo sapiens) (UniProt P42574); assay: LTEA_HepaRG_CASP3: Life Technologies and Expression Analysis (LTEA) Assay for cysteine-aspartic acid protease (CASP3) using HepaRG (AID 2283477)
# In short: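 Transcript-level assay: CASP3 mRNA in human HepaRG after 48 h treatment, eight half-log concentrations from 100 uM in 0.5% DMSO, quantified by qRT-PCR.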
# [9] = read-out: cysteine-aspartic acid protease (CASP8), CASP8 (gene 841); assay: LTEA_HepaRG_CASP8: Life Technologies and Expression Analysis (LTEA) Assay for cysteine-aspartic acid protease (CASP8) using HepaRG (AID 2283480)
# In short: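 qRT-PCR readout of CASP8 mRNA, normalized to three housekeeping genes, after 48 h chemical exposure of HepaRG cells; 8-point half-log series, top 100 uM, 0.5% DMSO vehicle. Bidirectional curve fitting against DMSO baseline.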
# [10] = read-out: Cytochrome P450 (CYP2B6), CYP2B6 (gene 1555); assay: LTEA_HepaRG_CYP2B6: Life Technologies and Expression Analysis (LTEA) Assay for Cytochrome P450 (CYP2B6) using HepaRG (AID 2283481)
# In short: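 Human HepaRG, 48 h dosing, 0.5% DMSO vehicle, top dose 100 uM. CYP2B6 transcript by qRT-PCR, housekeeping-normalized, bidirectional curve fit.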
# [11] = read-out: Cytochrome P450 2C19 (Homo sapiens) (UniProt P33261); assay: LTEA_HepaRG_CYP2C19: Life Technologies and Expression Analysis (LTEA) Assay for CYP2C19 using HepaRG (AID 2283482)
# In short: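 Endpoint: CYP2C19 mRNA change, bidirectional fit vs 0.5% DMSO. Cells: HepaRG, 48 h exposure, eight-point series topping at 100 uM. Quantitation: qRT-PCR normalized to ACTB, GAPDH, POLR2A.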
# CYP2C9 (gene 1559) = assay: LTEA_HepaRG_CYP2C9: Life Technologies and Expression Analysis (LTEA) Assay for CYP2C9 using HepaRG (AID 2283484)
# In short: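 HepaRG, 48 h dosing, 8-pt half-log series, top 100 uM, 0.5% DMSO vehicle. Read-out: CYP2C9 transcript by TaqMan qRT-PCR, housekeeping-normalized (ACTB/GAPDH/POLR2A). Gain or loss fitted vs DMSO baseline.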
# CYP2E1 (gene 1571) = assay: LTEA_HepaRG_CYP2E1: Life Technologies and Expression Analysis (LTEA) Assay for CYP2E1 using HepaRG (AID 2283485)
# In short: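 Readout is qRT-PCR of CYP2E1 mRNA, normalized to three housekeeping genes and fitted bidirectionally against 0.5% DMSO. HepaRG cells were dosed 48 h at eight concentrations, highest 100 uM with half-log dilutions.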
# [12] = read-out: Peroxisomal acyl-coenzyme A oxidase 1 (ACOX1) gene, ACOX1 (gene 51); assay: LTEA_HepaRG_ACOX1: Life Technologies and Expression Analysis (LTEA) Assay for Peroxisomal acyl-coenzyme A oxidase 1 (ACOX1) gene using HepaRG (AID 2283467)
# In short: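 HepaRG, 48 h chemical exposure, 8-pt half-log series from 100 uM top, 0.5% DMSO vehicle, duplicates. Readout: ACOX1 mRNA by Fluidigm qRT-PCR, housekeeping-normalized; bidirectional fit vs DMSO baseline.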
# [13] = read-out: Bcl-2 (BID) gene, BID (gene 637); assay: LTEA_HepaRG_BID: Life Technologies and Expression Analysis (LTEA) Assay for Bcl-2 (BID) gene using HepaRG (AID 2283476)
# In short: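 Cells are plated, cultured 48 h, switched to serum-free induction medium, then dosed 48 h (100 uM top, half-log steps, 0.5% DMSO). RNA is isolated and BID expression read by qRT-PCR.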
# [14] = read-out: Cytochrome P450 (CYP24A1), CYP24A1 (gene 1591); assay: LTEA_HepaRG_CYP24A1: Life Technologies and Expression Analysis (LTEA) Assay for Cytochrome P450 (CYP24A1) using HepaRG (AID 2283478)
# In short: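 Gene expression of CYP24A1 by TaqMan qRT-PCR in HepaRG after 48 h treatment, highest concentration 100 uM; activity fitted in both directions relative to DMSO vehicle.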
# [15] = read-out: Cytochrome P450 (CYP1A2), CYP1A2 (gene 1544); assay: LTEA_HepaRG_CYP1A2: Life Technologies and Expression Analysis (LTEA) Assay for Cytochrome P450 (CYP1A2) using HepaRG (AID 2283479)
# In short: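 In duplicate wells, HepaRG cultures maintained in 0.5% DMSO were treated 48 h across an 8-point, half-log series topping at 100 uM; phenobarbital (1 mM) served as induction control. Expression was read by qRT-PCR.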
# CYP2C8 (gene 1558) = assay: LTEA_HepaRG_CYP2C8: Life Technologies and Expression Analysis (LTEA) Assay for CYP2C8 using HepaRG (AID 2283483)
# In short: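 HepaRG (human liver line), 48 h chemical exposure, 8-pt half-log series from 100 uM, 0.5% DMSO vehicle. Readout: CYP2C8 transcript by qRT-PCR, housekeeping-normalized. Bidirectional fit vs DMSO baseline.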
# Apoptosis regulator Bcl-2 (Homo sapiens), sequence (P10415 whole entry, looked up): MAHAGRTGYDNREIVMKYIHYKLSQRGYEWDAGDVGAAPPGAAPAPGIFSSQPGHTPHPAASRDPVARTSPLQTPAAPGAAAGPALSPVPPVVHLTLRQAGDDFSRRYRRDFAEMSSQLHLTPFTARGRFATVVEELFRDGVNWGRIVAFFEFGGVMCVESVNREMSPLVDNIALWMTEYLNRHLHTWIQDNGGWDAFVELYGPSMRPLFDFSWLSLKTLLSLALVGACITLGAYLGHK
# Cytochrome P450 2C19 (Homo sapiens), sequence (P33261 whole entry, looked up): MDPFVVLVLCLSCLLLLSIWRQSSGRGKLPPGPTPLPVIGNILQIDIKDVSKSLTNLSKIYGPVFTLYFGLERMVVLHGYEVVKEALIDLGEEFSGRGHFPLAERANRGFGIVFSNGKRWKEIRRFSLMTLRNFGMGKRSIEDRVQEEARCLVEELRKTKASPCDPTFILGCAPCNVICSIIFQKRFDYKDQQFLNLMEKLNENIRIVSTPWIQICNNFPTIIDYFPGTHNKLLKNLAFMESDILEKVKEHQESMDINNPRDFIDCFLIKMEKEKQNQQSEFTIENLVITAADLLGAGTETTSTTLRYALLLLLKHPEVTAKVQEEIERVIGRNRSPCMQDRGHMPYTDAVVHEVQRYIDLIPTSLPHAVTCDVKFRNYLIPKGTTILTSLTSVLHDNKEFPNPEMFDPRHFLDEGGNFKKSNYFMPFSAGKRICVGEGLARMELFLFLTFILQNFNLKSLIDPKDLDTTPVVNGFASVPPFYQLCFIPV
# Caspase-3 (Homo sapiens), sequence (P42574 whole entry, looked up): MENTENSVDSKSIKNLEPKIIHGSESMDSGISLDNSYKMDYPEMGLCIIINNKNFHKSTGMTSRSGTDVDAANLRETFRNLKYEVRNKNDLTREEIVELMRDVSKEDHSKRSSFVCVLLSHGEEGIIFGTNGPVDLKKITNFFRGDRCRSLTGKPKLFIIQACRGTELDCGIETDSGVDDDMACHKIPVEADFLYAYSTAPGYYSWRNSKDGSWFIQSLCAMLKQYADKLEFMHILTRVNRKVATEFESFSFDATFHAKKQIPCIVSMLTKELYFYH
compound,measurement,setting,value
Cc1cc(N=Nc2ccccc2C)ccc1N,AC50,[1],0.387 µM (active)
same,AC50,[2],12.6 µM (active)
same,outcome,[3],inactive
same,AC50,[4],1.99 µM (active)
same,AC50,[5],4.93 µM (active)
same,AC50,[6],4.69 µM (active)
same,AC50,BCL2L11 (gene 10018),3.13 µM (active)
same,AC50,[7],2.97 µM (active)
same,AC50,[8],78 µM (active)
same,outcome,Caspase-3 (Homo sapiens),inactive
same,outcome,[9],inactive
same,AC50,[10],5.08 µM (active)
same,AC50,[11],4.72 µM (active)
same,AC50,CYP2C9 (gene 1559),4.8 µM (active)
same,AC50,CYP2E1 (gene 1571),12.8 µM (active)
Nc1ccc(N=Nc2ccccc2)cc1,AC50,[12],14 µM (active)
same,outcome,[2],inactive
same,outcome,[3],inactive
same,AC50,[5],10.7 µM (active)
same,AC50,[6],20.5 µM (active)
same,AC50,BCL2L11 (gene 10018),17.6 µM (active)
same,AC50,[7],17.7 µM (active)
same,outcome,[8],inactive
same,AC50,[13],50 µM (active)
same,outcome,Caspase-3 (Homo sapiens),inactive
same,outcome,[14],inactive
same,AC50,[15],88.2 µM (active)
same,AC50,[9],17.3 µM (active)
same,AC50,[10],13.1 µM (active)
same,AC50,[11],14.4 µM (active)
same,AC50,CYP2C8 (gene 1558),17.3 µM (active)
same,AC50,CYP2C9 (gene 1559),14.7 µM (active)
same,AC50,CYP2E1 (gene 1571),23.7 µM (active)
Brc1ccc(Oc2ccccc2)cc1,outcome,[12],inactive
same,outcome,[2],inactive
same,outcome,[3],inactive
same,outcome,[4],inactive
same,outcome,[5],inactive
same,outcome,[6],inactive
same,outcome,BCL2L11 (gene 10018),inactive
same,outcome,[7],inactive
same,outcome,[8],inactive
same,outcome,[13],inactive
same,outcome,Caspase-3 (Homo sapiens),inactive
same,outcome,[15],inactive
same,outcome,[9],inactive
same,AC50,[10],78.1 µM (active)
same,outcome,[11],inactive
same,outcome,CYP2C9 (gene 1559),inactive
same,outcome,CYP2E1 (gene 1571),inactive
C[N+](C)(C)CC1CO1 (stereo not given),outcome,[1],inactive
same,outcome,[2],inactive
same,outcome,[3],inactive
same,outcome,[5],inactive
same,outcome,[6],inactive
same,outcome,BCL2L11 (gene 10018),inactive
same,outcome,[7],inactive
same,outcome,[8],inactive
same,outcome,[13],inactive
same,outcome,Caspase-3 (Homo sapiens),inactive
same,outcome,[15],inactive
same,outcome,[9],inactive
same,outcome,[10],inactive
same,outcome,[11],inactive
same,outcome,CYP2C8 (gene 1558),inactive
same,outcome,CYP2C9 (gene 1559),inactive
same,outcome,CYP2E1 (gene 1571),inactive
CN(C)C(=O)Nc1ccc(Cl)cc1,outcome,[1],inactive
same,outcome,[2],inactive
same,outcome,[3],inactive
same,outcome,[4],inactive
same,outcome,[5],inactive
same,outcome,[6],inactive
same,outcome,BCL2L11 (gene 10018),inactive
same,outcome,[7],inactive
same,outcome,[8],inactive
same,outcome,[13],inactive
same,outcome,Caspase-3 (Homo sapiens),inactive
same,AC50,[15],55 µM (active)
same,outcome,[9],inactive
same,AC50,[10],22.5 µM (active)
same,outcome,[11],inactive
same,outcome,CYP2C9 (gene 1559),inactive
same,AC50,CYP2E1 (gene 1571),50 µM (active)
CCN(CC)CCO,outcome,[1],inactive
same,outcome,[2],inactive
same,outcome,[3],inactive
same,outcome,[5],inactive
same,outcome,[6],inactive
same,outcome,BCL2L11 (gene 10018),inactive
same,outcome,[7],inactive
same,outcome,[8],inactive
same,outcome,[13],inactive
same,outcome,Caspase-3 (Homo sapiens),inactive
same,outcome,[14],inactive
same,outcome,[15],inactive
same,outcome,[9],inactive
same,outcome,[10],inactive
same,outcome,[11],inactive
same,outcome,CYP2C8 (gene 1558),inactive
same,outcome,CYP2C9 (gene 1559),inactive
same,outcome,CYP2E1 (gene 1571),inactive
Nc1cc(Cl)cc(C(=O)O)c1Cl,outcome,[1],inactive
same,outcome,[2],inactive
same,outcome,[3],inactive
same,outcome,[4],inactive
same,outcome,[5],inactive
same,outcome,BCL2L11 (gene 10018),inactive
same,outcome,[7],inactive
same,outcome,[8],inactive
same,outcome,[13],inactive
same,outcome,Caspase-3 (Homo sapiens),inactive
same,outcome,[9],inactive
same,outcome,[10],inactive
same,outcome,[11],inactive
same,outcome,CYP2C8 (gene 1558),inactive
same,outcome,CYP2C9 (gene 1559),inactive
same,outcome,CYP2E1 (gene 1571),inactive
[Cl-].[Cl-].[Hg+2],outcome,[1],inactive
same,outcome,[2],inactive
same,outcome,[3],inactive
same,outcome,[5],inactive
same,outcome,[6],inactive
same,outcome,BCL2L11 (gene 10018),inactive
same,outcome,[7],inactive
same,outcome,[8],inactive
same,outcome,[13],inactive
same,outcome,Caspase-3 (Homo sapiens),inactive
same,outcome,[14],inactive
same,outcome,[9],inactive
same,outcome,[10],inactive
same,outcome,[11],inactive
same,outcome,CYP2C8 (gene 1558),inactive
same,outcome,CYP2C9 (gene 1559),inactive
same,outcome,CYP2E1 (gene 1571),inactive
